The record followed here is PubChem BioAssay (Tox21).

SMILES strings stand for the structures. Inconclusive results are not listed. Active and inactive are the calls of the source. Calls follow the shape of the dose curve; as a rule, active = well fitted activation curve with a large enough effect in the signal ratio in the repeat runs (not every such curve was filed as active); inconclusive = weak or mixed curves; inactive = flat fitted curve, though single readings scatter; the % refers to the signal ratio.
% is scaled to controls: 0 for no effect and ±100 for the full control effect; potency is read from the fitted curve at half-maximal effect.

This assay can be described thus: qHTS assay to identify small molecule agonists of H2AX (AID 1224845). As to conditions: CHO-K1 phospho-H2AX Ser139 HTRF, 3 h; series mostly up to 154 µM; activation (H2AX phosphorylation): at the top concentration. An excerpt:
National Center for Advancing Translational Sciences [NCATS]
NIH Chemical Genomics Center [NCGC]
U.S. Environmental Protection Agency [EPA]
National Institutes of Environmental Health Sciences [NIEHS]
National Toxicology Program [NTP]
U.S. Food and Drug Administration [FDA]
HTRF phospho-H2AX (Ser139) assay (Cisbio Bioassays, US) enables the quantitative detection of the histone variant H2AX when phosphorylated on serine 139. When double-stranded DNA breaks, either by ionizing radiation or endogenous physiological processes, H2AX becomes phosphorylated at Ser139. This phospho-Ser139 serves as a sensitive biomarker for the detection of such breaks, localizing the site of DNA repair. So, HTRF phospho-H2AX Ser139 is a pertinent assay to study genome stability, the cell cycle, DNA repair, and it serves as a biomarker for cancer, and to understand aging. Wild type CHO-K1 cells were used to identify the inducers of Phospho-H2AX Ser 139 from the Tox21 10K compound collections.
Tox21 Assay Protocol Summary:
The CHO-K1 cells suspended in culture medium containing 10% FBS were dispensed at 1000 cells/ 3 ul/well in 1536-well white wall/solid bottom plates (Greiner Bio-One North America, NC) using a Multidrop Combi (Thermo Fisher Scientific Inc., Waltham, MA). After the assay plates were incubated at 37C overnight, 23 nl of compounds at 15 concentrations (from 5-48 columns) or positive control (from 1 to 4 columns) were transferred to the assay plates using a Pintool station (Wako, San Diego, CA) into each well resulting in a final DMSO concentration of 0.76%. After 3hr incubation at 37C, 1 uL/well Supplemented Lysis buffer (diluted 100 fold blocking reagent in lysis buffer) (HTRF Phospho-H2A.X (S139) Assay kit from Cisbio US Inc., Bedford, MA) was added using a Flying Reagent Dispenser (FRD) (Aurora Discovery, CA). After 10sec spin at 1000 rpm in a plate centrifuge, the assay plates were incubated at room temperature for 30 min. Then followed by the addition of 1 uL/well detection buffer (containing a mixture of two antibodies, one labeled with cryptate, Anti pH2AX (S139)-K and another labeled with d2, Anti H2AX-d2) using FRD. After incubation at room temperature for 24 hr, the time resolved fluorescence at excitation 320 nm and emissions at 665 nm and 620 nm was measured using an Envision plate reader (PerkinElmer, Waltham, MA).
`c1cc(C(c2ccc(OCC3CO3)cc2)c2ccc(OCC3CO3)cc2)ccc1OCC1CO1` (stereo not given): the “activation (H2AX phosphorylation)” value is 6.07% (inactive).

`CO[Si](CCCNc1ccccc1)(OC)OC`: the “activation (H2AX phosphorylation)” value is 0.201% (inactive).

Consider `O=C1C=CC(=O)N1`, for which the Potency is 14.6 µM (active).

Regarding `CCCCCCOC(=O)c1ccc(O)cc1`, the Potency result is “inactive”.

In the case of `CCCCCOC(=O)CCCC`, the “activation (H2AX phosphorylation)” value was -2.94% (inactive).

With `C[C@@H](NCCCc1cccc(C(F)(F)F)c1)c1cccc2ccccc12`, the Potency was 49.2 µM (active).

As for `NC(=NCCCCCCN=C(N)/N=C(\N)Nc1ccc(Cl)cc1)/N=C(\N)Nc1ccc(Cl)cc1`, the Potency result is “inactive”.

Take `Cc1cc(O)c(C(C)(C)C)cc1C(C)(C)C`: the Potency was 89.8 µM (active).

As to `CC[C@H](c1ccc(O)cc1)[C@@H](CC)c1ccc(O)cc1`, the Potency result is “inactive”.

Turning to `CC(C)(C)CC(C)(C)c1ccc(O)c(Cc2ccc(Cl)cc2Cl)c1`, the Potency is 19.6 µM (active).

Turning to `O=C1c2ccccc2Cc2ccccc21`, the “activation (H2AX phosphorylation)” value is 0.457% (inactive).

`O=C(O)c1c(Cl)cccc1Cl`: the “activation (H2AX phosphorylation)” value is 0.817% (inactive).

Take `CC1=NC(C)OC1C` (stereo not given): the “activation (H2AX phosphorylation)” value is 1.04% (inactive).

With `Cc1oc(-c2ccccc2)nc1CCC(=O)c1ccc(CC2SC(=O)NC2=O)cc1` (stereo not given), the “activation (H2AX phosphorylation)” value is 0.0188% [at 70.9 µM] (inactive).

With `CC(C)OC(=O)c1cc2c(OCC(O)CNC(C)(C)C)cccc2[nH]1` (stereo not given), the “activation (H2AX phosphorylation)” value was 0.8% [at 70.9 µM] (inactive).

As to `Cc1cc(O)c(Cl)c(C)c1Cl`, the “activation (H2AX phosphorylation)” value was -1.08% (inactive).

`CCc1cc(Cc2cc(CC)cc(C(C)(C)C)c2O)c(O)c(C(C)(C)C)c1`: the Potency was 50.5 µM (active).

As for `COc1cc(/C=C/C(=O)O[C@H]2CC[C@]34C[C@]35CC[C@]3(C)[C@@H]([C@H](C)CCC=C(C)C)CC[C@@]3(C)[C@@H]5CC[C@H]4C2(C)C)ccc1O`, the “activation (H2AX phosphorylation)” value was -2.18% [at 70.9 µM] (inactive).

For `CCCCCCCCCCC=O`, the “activation (H2AX phosphorylation)” value was -0.402% (inactive).

Turning to `O=[N+]([O-])c1ccccc1Nc1ccccc1`, the “activation (H2AX phosphorylation)” value was -2.09% (inactive).

As for `CCOC(=O)/C=C(C)/C=C/C=C(C)/C=C/c1c(C)cc(OC)c(C)c1C`, the “activation (H2AX phosphorylation)” value was -2.44% [at 70.9 µM] (inactive).

Take `Cc1nc(-c2ccc3c(c2)CCN(CCC2CCC(NC(=O)/C=C/c4ccc(F)cc4)CC2)CC3)no1` (stereo not given): the “activation (H2AX phosphorylation)” value was -4.3% [at 70.9 µM] (inactive).

Turning to `C=CC(=O)OCC(CO)(COC(=O)C=C)COC(=O)C=C`, the Potency was 14.2 µM (active).

Take `CN(C)c1ccc(SC#N)cc1`: the “activation (H2AX phosphorylation)” value is -4.34% (inactive).

Take `Cc1onc(-c2c(Cl)cccc2Cl)c1C(=O)N[C@@H]1C(=O)N2[C@@H]1SC(C)(C)[C@@H]2C(=O)O`: the “activation (H2AX phosphorylation)” value was -3.39% [at 70.9 µM] (inactive).

Turning to `CCCC/C=C/CCCCO`, the “activation (H2AX phosphorylation)” value is 0.306% (inactive).

Regarding `C1CCCC1`, the “activation (H2AX phosphorylation)” value was -0.131% (inactive).

Regarding `O=C1C=CC(=O)N1c1ccc(Cc2ccc(N3C(=O)C=CC3=O)cc2)cc1`, the “activation (H2AX phosphorylation)” value was -1.8% (inactive).

As for `CC(=O)SC[C@@H](Cc1ccccc1)C(=O)NCC(=O)OCc1ccccc1`, the “activation (H2AX phosphorylation)” value is -1.04% [at 70.9 µM] (inactive).

For the compound `CCOc1ccc2nc3cc(N)ccc3c(N)c2c1`, the “activation (H2AX phosphorylation)” value was -0.651% [at 70.9 µM] (inactive).

On to `O=C(Nc1ccc(Oc2ccc(Cl)cc2)c(Cl)c1)c1cc(I)cc(I)c1O`, for which the “activation (H2AX phosphorylation)” value is 1.78% [at 70.9 µM] (inactive).

Turning to `Cc1cc(C2CCCCC2)n(O)c(=O)c1`, the Potency is 9.82 µM (active).

`CCCCCCCCCCCCCCCC[N+](C)(C)CCN(Cc1ccc(OC)cc1)c1ncccn1`: the “activation (H2AX phosphorylation)” value was 2.92% [at 70.9 µM] (inactive).

Turning to `CCOc1nc2cccc(C(=O)OC(C)OC(=O)OC3CCCCC3)c2n1Cc1ccc(-c2ccccc2-c2nn[nH]n2)cc1` (stereo not given), the Potency is 45 µM (active).

Turning to `COC(=O)C1=C(C)NC(C)=C(C(=O)OCC(C)C)C1c1ccccc1[N+](=O)[O-]` (stereo not given), the “activation (H2AX phosphorylation)” value is 2.63% [at 70.9 µM] (inactive).

As to `CCC1=C[C@@H]2CN(C1)Cc1c([nH]c3ccccc13)[C@@](C(=O)OC)(c1cc3c(cc1OC)N(C)[C@H]1[C@@](O)(C(=O)OC)[C@H](OC(C)=O)[C@]4(CC)C=CCN5CC[C@]31[C@@H]54)C2`, the “activation (H2AX phosphorylation)” value is -0.942% [at 70.9 µM] (inactive).

For `CCOC(=O)O[C@H](C)OC(=O)c1ccc2c(c1)cc(C(=O)NC1CCN(C(C)C)CC1)n2Cc1cc(-c2ccc(Cl)s2)on1`, the Potency was 42 µM (active).

On to `O=C(Oc1cccc2cccnc12)c1ccccc1`, for which the Potency is 9.82 µM (active).

`O=c1cccccc1O`: the Potency is 40.9 µM (active).

`CCCC1O[C@@H]2C[C@H]3[C@@H]4CCC5=CC(=O)C=C[C@]5(C)[C@H]4[C@@H](O)C[C@]3(C)[C@]2(C(=O)CO)O1` (stereo not given in full): the Potency entry is “inactive”.
